Most compounds without a hit are left out; they make up all but 1.7% or so of the library.
HEK293 tox: qHTS of GLP-1 Receptor Inverse Agonists: Cytotox Screen; HEK293 cAMP-luciferase reporter cells, luminescence, 24 h; Potency, µM (titrated, usually from 38.3 µM), actives largely listed as inhibitors; actives 0.13% (n = 410,000); AID 624418, 2012;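 note: loss of luciferase light is scored as toxicity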
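Compound-treated cells are incubated 24 hr at 37 deg C under 5% CO2 after a 12 hour attachment period, then luciferase detection reagent is added and luminescence is measured following 12 min at room temperature; lowered signal indicates toxicity.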
PTHR1 agonist: qHTS for PTHR1 Agonists: Primary Screen; Parathyroid hormone/parathyroid hormone-related peptide receptor (Homo sapiens), Q03431; HEK293 GP2 PTHR1 cells, GloSensor cAMP luminescence, 1 h; Potency, µM (series often up to 115 µM), usual class: activators; actives 0.075% (n = 410,000); AID 743266, 2014; note: nearly all actives have a fitted effect of over 55% in size
Target sequence (Q03431 whole entry, looked up): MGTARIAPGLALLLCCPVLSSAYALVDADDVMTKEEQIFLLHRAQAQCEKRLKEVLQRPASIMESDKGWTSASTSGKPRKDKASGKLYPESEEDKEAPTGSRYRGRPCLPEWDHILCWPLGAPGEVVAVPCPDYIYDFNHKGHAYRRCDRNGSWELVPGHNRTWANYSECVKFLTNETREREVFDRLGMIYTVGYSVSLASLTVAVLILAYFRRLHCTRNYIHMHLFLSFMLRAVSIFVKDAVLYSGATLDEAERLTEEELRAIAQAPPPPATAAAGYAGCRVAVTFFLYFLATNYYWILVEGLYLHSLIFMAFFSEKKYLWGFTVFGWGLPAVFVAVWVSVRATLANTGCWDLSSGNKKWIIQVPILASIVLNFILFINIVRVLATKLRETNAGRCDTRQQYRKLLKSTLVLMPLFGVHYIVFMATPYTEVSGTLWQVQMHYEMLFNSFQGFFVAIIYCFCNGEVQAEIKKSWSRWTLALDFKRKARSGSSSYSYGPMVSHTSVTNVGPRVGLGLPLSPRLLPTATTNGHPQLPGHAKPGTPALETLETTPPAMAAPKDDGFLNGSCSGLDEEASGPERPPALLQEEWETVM
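HEK-293-derived GP2 cells expressing PTHR1 and a GloSensor cAMP reporter, 3,000/well, plated overnight, given luciferin plus IBMX (each 0.5 mM as added) for 1 h at 37 °C, then compound for 1 h at 37 °C. Luminescence was read after 15 min at room temperature.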
GLP-1R agonist: qHTS of GLP-1 Receptor Agonists; HEK293 GLP-1R CRE-luciferase, luminescence, 4-6 h; cells express a hypersensitive GLP-1R form; Potency, µM (series often up to 45.6 µM), hits mostly activators; actives 0.007% (n = 380,000)
GLP1R inv ag: qHTS of GLP-1 Receptor Inverse Agonists (Inhibition Mode); Potency, µM (top dose mostly 38.3 µM), most hits filed as inhibitors; actives 1.6% (n = 410,000); HEK293 GLP-1R CRE-luciferase, luminescence, 24 h; GLP-1R form is constitutively active; Glucagon-like peptide 1 receptor (Homo sapiens), P43220; note: nearly all actives have a fitted effect of over 55% in size
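Constitutively active GLP-1R drives a cAMP-responsive luciferase in stably transfected HEK293 cells; test compounds are added after overnight (12 h) attachment and left 24 hr, and signal loss in luminescence marks inhibition.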
Of the large screens only hits and unclear results are named; the others gave an inactive call. Calls come from the whole dose curve; as a rule, active = well fitted curve in the direction sought with a large enough effect; inconclusive = small, poorly fitted or top-dose-only effect, or another doubt; inactive = no such curve, though single readings can be large; an effect the other way counts as inactive or inconclusive.

C[C@H](O)[C@@H]1C(=O)N2CCc3c([nH]c4ccccc34)[C@@H]2C[C@@H]1N(C)C(=O)Nc1cc(Cl)cc(Cl)c1	GLP1R inv ag 10µM
Cc1oc(-c2ccc(Cl)cc2)nc1CN1CCCC(C(=O)NCCc2ccc(Cl)cc2)C1 (configuration not stated)	none (no result: GLP-1R agonist)
CC(C)C[C@@H](CN1CCC[C@@H]1CN1C(=S)NC[C@@H]1Cc1ccccc1)N1C[C@H](Cc2ccc(O)cc2)N(CC2CCCCC2)C1=S	none
CCc1ccc(OCC(=O)NC(NC(=S)Nc2ccc(C)cc2C)C(Cl)(Cl)Cl)cc1 (configuration not stated)	HEK293 tox inconclusive, GLP1R inv ag 5.01µM
O=C(c1cc2ccc3cccnc3c2[nH]1)N1CCCCC1	GLP1R inv ag 6.31µM (no result: GLP-1R agonist)
CN(C)CCCN(Cc1ccccc1)C(=S)Nc1ccc(F)c(Cl)c1	HEK293 tox inconclusive, GLP1R inv ag 1.8µM
Cc1cc2c(cc1S(=O)(=O)N(C)CC(=O)Nc1ccc(C#N)cc1)OCC(=O)N2	none (no result: GLP-1R agonist)
Cc1ccc(-n2c(Cc3ccccc3)nnc2SCc2nc(-c3cccs3)no2)cc1	GLP1R inv ag 10µM (no result: GLP-1R agonist)
Cc1cc(NC(=S)N(Cc2ccc(Cl)cc2)Cc2ccc(C(=O)O)cc2)ccc1Cl	GLP1R inv ag 8.9µM
CCc1nnc(NC(=O)c2ccc3ccccc3n2)s1	HEK293 tox inconclusive, GLP1R inv ag 7.94µM
CC(C)(C)OC(=O)N(CCc1ccccc1)Cc1ccc(OCc2cccc(NC(=O)/C=C/c3ccccc3)c2)cc1	GLP1R inv ag inconclusive
COc1ccc(Br)cc1/C=C/C(=O)Nc1ccc2ccccc2c1	none
CC(NC(=O)CCC(=O)NC(C)C1COc2ccccc2O1)C1COc2ccccc2O1 (configuration not stated)	GLP1R inv ag 8.9µM
CC1=C(C(=O)O)N2C(=O)[C@@H](NC(=O)[C@H](N)C3=CCC=CC3)[C@H]2SC1	none (no result: HEK293 tox, PTHR1 agonist, GLP1R inv ag)
Clc1ccc(SCCCCN2CCNCC2)cc1	GLP1R inv ag 1.8µM
c1ccc2nc(N3CCCC3)c(N3CCCC3)nc2c1	GLP1R inv ag 1.8µM
CC(=O)c1ccc(NC(=O)c2nc(-c3ccccc3)n(-c3ccc(Cl)cc3)n2)cc1	none (no result: GLP-1R agonist)
CN(C)c1nc(NCc2ccccc2)nc(N/N=C/c2ccc(Br)cc2)n1	none
CCC(=O)c1ccc(OCC(O)CN(CCc2ccccc2)Cc2ccccc2)cc1 (configuration not stated)	GLP1R inv ag 8.91µM
O=C(Nc1ccccc1)N1N=C(c2cccs2)CC1c1cccs1 (configuration not stated)	GLP1R inv ag inconclusive
COc1ccc(OC)c2nc3c(C(=O)NCCN(C)C)cccc3nc12	HEK293 tox 7.08µM, GLP1R inv ag inconclusive
CC(C)N(C(=O)CSc1nc2ccccc2n1Cc1ccccc1F)C(C)C	GLP1R inv ag 2.24µM
O=C(CN1CCCC1)N/N=C/c1c(O)ccc2ccccc12	GLP1R inv ag 2.8µM
Cc1ccccc1OCc1n(CC(=O)OC2CC(C)CCC2C(C)C)c2ccccc2[n+]1C (configuration not stated)	HEK293 tox inconclusive, GLP1R inv ag inconclusive
C/C(=N\NC(=O)c1nnn(-c2nonc2N)c1-c1cccs1)c1ccc(O)cc1	GLP1R inv ag 7.94µM
CC(=O)c1c(C)oc2c1cc(NS(=O)(=O)c1ccc(Cl)c(C)c1)c1ccccc12	none (no result: GLP-1R agonist)
Cc1ccc(C)c(NC(=O)CSc2nnc(-c3cc4occc4n3C)n2-c2ccccc2C)c1	GLP1R inv ag 11µM (no result: GLP-1R agonist)
CCOc1cc(/C=N\Nc2nc(Nc3ccccc3)nc(N3CCOCC3)n2)ccc1OC(=O)c1ccco1	GLP1R inv ag 7.1µM
O=C(CSc1ccc2c(c1)OCCO2)Nc1ncc(Cl)cc1Cl	none
CCOC(=O)N1CCC(N(CCN(C)C)C(=S)Nc2cccc(Cl)c2)CC1	GLP1R inv ag 11µM
CCCNC(=O)Cn1ncc2c3ccccc3n(CCC)c2c1=O	none (no result: GLP-1R agonist)
Cc1cc(C)c(NS(=O)(=O)c2ccc(-c3cnc(C4CC4)o3)cc2)c(C)c1	HEK293 tox inconclusive, GLP1R inv ag inconclusive (no result: GLP-1R agonist)
O=C(CSc1ccc2c(c1)OCCO2)NCCc1ccc(Cl)cc1Cl	GLP1R inv ag 11µM
CCN1CCSc2ccc(C(=O)NCc3cccc(F)c3)cc21	GLP1R inv ag inconclusive
CC1CCCN(C(=O)c2ccc(OC3CCN(CCc4ccccc4)CC3)cc2)C1 (configuration not stated)	HEK293 tox inconclusive, GLP1R inv ag 8.9µM
CC(C)CCn1c(Sc2nc3ccccc3o2)nc2c1c(=O)[nH]c(=O)n2C	GLP1R inv ag 4.5µM
Cc1cc(Cl)ccc1NC(=S)NCc1ccccc1	GLP1R inv ag 11µM
CCc1ccc(N(C(=O)c2ccoc2C)C(C(=O)NC2CCCC2)c2ccc(OC)cc2)cc1 (configuration not stated)	HEK293 tox inconclusive, GLP1R inv ag 10µM
CN(C(=O)c1cnc(N2CCN(c3ncccn3)CC2)c2ccccc12)c1ccc(Cl)cc1	none
COc1cccc(-n2cc(C(=O)Nc3cc(C)c(Cl)cc3OC)c3ccccc3c2=O)c1	none (no result: GLP-1R agonist)
O=C(NCc1ccccc1)c1ccc(Br)o1	none
C[C@@H]1[C@@H](Sc2ccccc2)CC(=O)O[C@@H]1c1ccc(-c2ccccc2)cc1	GLP1R inv ag inconclusive
COCCCN1C(=O)c2[nH]nc(-c3ccccc3O)c2C1c1ccc(OCc2ccccc2)cc1 (configuration not stated)	HEK293 tox inconclusive, GLP1R inv ag inconclusive (no result: GLP-1R agonist)
COc1ccccc1Cn1cc(C(=O)c2ccc(C)cc2)c(=O)c2cc(F)cc(F)c21	none (no result: GLP-1R agonist)
COC(=O)C1=C(C)N(Cc2ccc(C)cc2)C(=O)/C1=C\c1ccc(O)c(OC)c1	none
COC(=O)c1cc(O)cc(OC)c1Oc1cc(C)cc(O)c1C(=O)O	GLP1R inv ag 8.9µM
Cc1ccc(-c2cccc(C3CC=CC4C3C(=O)N(Cc3ccccc3)C4c3cc(C)ccc3F)c2)cc1 (configuration not stated)	GLP1R inv ag 4.47µM

From PubChem
